# Compounds with a hit are over-represented: about 2.2% of the library has one in this group of screens.
# aSyn UTR inh: MLPCN primary screen, SNCA 5' untranslated region; alpha-synuclein 5'UTR reporter, inhibitor activity; inhibition, % (tested at 7.5 µM); 0.82% of 300,000 active; AID 1813, 2009; in the data active = inhibition above about 60%;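 note: H4 neuroglioblastoma cells stably carrying SNCA 5'UTR luciferase fusion; 0% = DMSO wells and 100% = positive control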
# KLF5 inhibitor: KLF5 expression inhibitors, primary screen, DLD-1 cells, luminescence; DLD-1 KLF5 promoter-luciferase reporter; inhibition, % at 5 µM; 0.23% of 290,000 active;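 active = inhibition above a per-plate limit of that plate's mean compound inhibition plus 3 SD, cut at about 60% in these data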;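 note: 0% = DMSO wells and 100% = LY294002 at 200 µM; higher means less KLF5 promoter-driven luciferase light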
# IEC-6 tox: cytotoxicity in IEC-6 intestinal epithelial cells, primary screen, cytotoxicity control for KLF5 inhibitor project, cell-based, luminescence | IEC-6 cytotoxicity, luminescence viability | inhibition, % at 5 µM | 0.78% of 290,000 active; in the data active = inhibition above about 22%;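 note: 0% = plate median of test compound wells and 100% = cytotoxic reference compound wells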
# APP transl inh: inhibitors of APP translation via 5'UTR reporter, primary screen, APP 5'UTR luciferase, SH-SY5Y cells. AID 1285, 2008. 0.82% of 190,000 active. inhibition, % at 2 µM. SH-SY5Y APP 5'UTR-luciferase reporter, luminescence;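 active = inhibition above a set limit, derived from the sample mean plus 3 SD, cut at about 45% in these data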
# BaF3 tox: parental Ba/F3 cell viability inhibition, counter-screen for JAK2V617F inhibitor project, murine pro-B, CellTiter-Glo luminescence; CellTiter-Glo ATP luminescence; 1.1% of 220,000 active; AID 1486, 2009; inhibition, % at 5.6 µM;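 active = inhibition above a per-campaign cutoff, the mean inhibition of all tested compounds plus 3 SD, cut at about 27% in these data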;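 note: 0% = DMSO wells and 100% = JAK Inhibitor I control wells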
# Ba/F3 V617F tox: reduced viability of JAK2V617F-dependent Ba/F3 cells, primary screen, JAK2V617F inhibitor project, cell-based, Ba/F3 EpoR-JAK2V617F, luminescence. ATP luminescence. inhibition, % at 5.6 µM. 1.1% of 220,000 active. AID 1446, 2008;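 active = inhibition above the campaign mean plus 3 SD over all tested compounds, cut at about 24% in these data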;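 note: cytokine-independent growth of Ba/F3 cells driven by EpoR plus mutant JAK2; 0% = DMSO-treated cells and 100% = JAK inhibitor I control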
# Active calls of the source: *; / = no result shown.
SMILES,aSyn UTR inh,KLF5 inhibitor,IEC-6 tox,APP transl inh,BaF3 tox,Ba/F3 V617F tox
Cc1cccc(-n2ncc3c(N4CCCC4)ncnc32)c1,29,-122,2,-138,9,6
COCCCNC(=O)C1CCC(CNS(=O)(=O)c2ccc3c(c2)CC(C)N3C(=O)C2CC2)CC1 (configuration not stated),40,-34,3,/,/,/
Cc1cc(=O)oc2cc(NC(=O)CC3(CC(=O)O)CCCC3)ccc12,-7,8,4,/,-2,2
COc1cc2c(cc1OC)C(COc1ccc(F)cc1)N(C(C)=O)CC2 (configuration not stated),22,-40,-4,/,/,/
Cc1ccc(CCNC(=O)C2CCC(=O)N2Cc2ccc(F)cc2)cc1 (configuration not stated),0,5,-5,/,/,/
CCn1ccc(=N)cc1,1,13,0,-16,5,3
CCOc1ccc(S(=O)(=O)NCc2ccccn2)cc1NC(=O)c1ccccc1,37,/,/,/,/,/
Cc1ccc2nc(/C(C#N)=C\c3ccc(N4CCOCC4)o3)[nH]c2c1,-231,7,0,-121,41*,-3
Cc1ccc2[nH]c3c(c2c1)CN(C(=O)CN1CCN(c2cccc(C)c2C)CC1)CC3,15,-26,-2,-9,4,-2
Cc1cc(C(F)F)n2nc(C(=O)Nc3cccnc3Cl)nc2n1,8,3,4,-4,95*,-4
COC(=O)C1=C(C)NC(C)=C(C(=O)OCC(C)C)C1c1ccccc1[N+](=O)[O-] (configuration not stated),71*,/,/,/,/,/
CC(=O)Nc1ccc(NC(=O)C(=O)N/N=C/c2cccnc2)cc1,-12,4,-1,/,-1,0
COc1ccc(CCNC(=O)C(=O)NCCC2CCCCN2S(=O)(=O)c2cccs2)cc1 (configuration not stated),-2,/,/,/,/,/
COc1ccc2nc(N=Nc3ccc(O)c4ccccc34)sc2c1,59,9,6,74*,4,0
COc1cccc(-c2nc(-c3ccccn3)no2)c1,104*,26,-10,-35,7,5
CCOC(=O)c1[nH]c(C)c(C(=O)OC)c1C,-9,-52,-8,/,-1,-2
O=C(O)c1cccc(NC(=S)NC(=O)c2ccncc2)c1,-7,-11,2,60*,2,3
CC1=CC(C)(C)Nc2ccc(OC(=O)C(C)N3C(=O)c4ccccc4C3=O)cc21 (configuration not stated),19,9,-2,17,80*,1
CC(C)(C)c1ccc(/C=N/Nc2nncn2N)cc1,-27,-34,-6,/,/,/
N#CC[n+]1cc(-c2ccc(Cl)cc2)n2c1CCC2,3,0,-2,18,4,1
Oc1ccc(/C=N/Nc2nc(N3CCCCCC3)nc(N3CCCCCC3)n2)c(O)c1,21,-11,0,5,34*,47*
CC(=O)Nc1cccc(NC(=O)COc2ccc3c(c2)OCO3)c1,-35,-49,4,/,/,/
CCCCn1c(N)c(N(Cc2ccccc2OC)C(=O)c2ccc(N3CCCC3=O)cc2)c(=O)[nH]c1=O,-12,/,/,/,/,/
CC(=O)c1ccc(NC(=O)c2noc3c2CCC3)cc1,71*,56,3,-138,6,2
COc1ccc(C(=O)Nc2ccc(Cn3ccnc3)cc2)cc1OC,-54,-16,7,/,/,/
SMILES,aSyn UTR inh,KLF5 inhibitor,IEC-6 tox,APP transl inh,BaF3 tox,Ba/F3 V617F tox
COc1ccc(CCn2cnc(=O)c(C#N)c2C)cc1OC,5,-30,1,-31,11,-3
O=C(CCCN=C1NS(=O)(=O)c2ccccc21)OCC(=O)c1ccc(F)cc1,-37,/,/,/,/,/
Cc1c(C(C)C)c(=O)n(-c2ccc(S(=O)(=O)NCc3ccccc3)cc2)n1C,-35,-21,6,8,72*,42*
COc1cc(/C=C/c2nnc3c4ccccc4ncn23)cc(OC)c1OC,-80,22,21,-2,43*,28*
COc1ccccc1N(CC(=O)NCCSCc1cccc(C)c1)S(=O)(=O)c1ccccc1,5,11,-3,/,/,/
COc1ccc(Nc2cc(C)nc3ccccc23)cc1,20,5,20,5,2,2
COc1ccccc1NS(=O)(=O)c1ccc(N2CCOCC2)c(NC(=O)c2ccco2)c1,13,-25,0,-34,10,3
COc1ccc(NC2CCCN(C(=O)c3cc4ncccn4n3)C2)cc1 (configuration not stated),-9,-41,-7,/,/,/
CCCOc1ccc(Br)cc1CSC(=N)N,-35,-16,21,-1,41*,38*
CCOC(=O)N1CCN(S(=O)(=O)c2ccc(C(=O)NNc3nc4cc(C)cc(C)c4s3)cc2)CC1,66*,11,6,23,5,2
COc1ccc(C(=O)Nc2sc3c(c2C(=O)O)CC(C)(C)OC3)cc1,63*,16,-7,-2,6,-2
COc1cc(Br)cc(/C=N/NC(=O)Cc2ccc(C(F)(F)F)cc2[N+](=O)[O-])c1O,68*,-38,-2,33,5,-2
Cc1nc2ncccn2c1-c1csc(Nc2ccc(N(C)C)cc2)n1,70*,33,22*,94*,81*,79*
COc1cc(OC)cc(C(=O)NNC(=O)c2ccccn2)c1,73*,14,9,38,-2,-3
Cc1ccc(Cl)cc1N1CCN(c2cccc[n+]2C)CC1,-15,-10,0,4,65*,82*
Cc1ccc(CN=C(N)Nc2nc(C)cc(C)n2)cc1,117*,-23,48*,71*,77*,81*
COc1ccc(NC(=O)c2ccc(NS(=O)(=O)c3c(C)noc3C)cc2)cc1OC,-2,-23,-13,18,97*,0
Cc1ccccc1/C=C/c1cc[n+](C)cc1,-37,-5,4,10,58*,50*
COc1ccccc1C(=O)COC(=O)/C(=C/c1ccccc1)NC(C)=O,-15,/,/,/,/,/
CC(C)N1CCc2c(sc(NC(=O)CN3C(=O)c4ccccc4C3=O)c2C(N)=O)C1,12,-25,-1,-10,6,-1
CC(=O)Nc1ccc(Nc2nc(-c3c(C)nc4ccccn34)cs2)cc1,87*,/,/,/,/,/
CC1CN(S(=O)(=O)c2ccc(C(=O)N(CCCN(C)C)c3nc4c(Cl)cccc4s3)cc2)CC(C)O1 (configuration not stated),23,-16,-2,/,/,/
CCn1c(=O)[nH]c2ccccc2c1=O,-7,-13,-6,7,-3,-3
O=Cc1cc2ccccc2nc1SCc1ccc(Cl)c(Cl)c1,109*,-18,1,8,-1,-3
COc1ccc(/C=C/c2cc(C(=O)O)c3ccccc3n2)cc1,81*,3,-4,/,3,-1

# Source: PubChem (several laboratories)
